ADAM17 inh – ADAM17 inhibition, QFRET primary screen; P78536; recombinant ADAM17, EDANS/DABCYL FRET peptide cleavage; inhibition, % at 6.95 µM; actives 0.83% (n = 370,000);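 active means inhibition above the mean of compounds lying between control limits plus 3 SD, set per campaign, cut at about 8.5% in these data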
Target sequence (P78536 215-824 limits assumed): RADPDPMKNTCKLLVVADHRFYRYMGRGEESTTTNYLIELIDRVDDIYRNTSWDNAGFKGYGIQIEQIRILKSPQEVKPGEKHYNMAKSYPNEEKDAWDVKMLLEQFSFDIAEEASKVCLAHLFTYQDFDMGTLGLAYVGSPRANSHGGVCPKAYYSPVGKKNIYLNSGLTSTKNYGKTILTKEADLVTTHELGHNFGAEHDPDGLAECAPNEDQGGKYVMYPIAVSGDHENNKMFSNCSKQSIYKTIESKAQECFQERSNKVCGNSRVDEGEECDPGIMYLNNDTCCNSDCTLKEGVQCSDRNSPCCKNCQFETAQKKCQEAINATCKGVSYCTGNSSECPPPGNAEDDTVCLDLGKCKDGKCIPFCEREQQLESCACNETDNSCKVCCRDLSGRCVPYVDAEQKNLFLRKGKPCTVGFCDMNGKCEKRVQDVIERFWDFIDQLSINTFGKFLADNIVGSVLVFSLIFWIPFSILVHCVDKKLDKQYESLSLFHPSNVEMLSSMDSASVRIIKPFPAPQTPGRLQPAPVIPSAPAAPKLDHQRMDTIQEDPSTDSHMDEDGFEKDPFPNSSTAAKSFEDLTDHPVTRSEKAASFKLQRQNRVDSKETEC
NR3A LBD binder – modulates the human NR3A ligand-binding domain | AID 1259313 | actives 2.5% (n = 340,000) | NR3A LBD differential scanning fluorimetry, Tm shift; 0% = protein alone, 100% = glycine-bound protein | Tm shift relative to glycine control, % at 25 µM;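 active means melting temperature shift of at least 10% of the positive control shift, at one fixed dose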
aDG glyco act – increases alpha dystroglycan glycosylation. Pro5-aDG cells, alpha-DG glycosylation AlphaScreen (IIH6); 0% Pro5, 100% B10-LARGE cell signal. actives 0.22% (n = 360,000). AID 624168. activation, % at 10 µM;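 active means activation of at least 8% versus controls, or a plate z-score of at least 8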;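 further: Pro5 are CHO cells carrying HIG-tagged alpha-DG that lacks glycosylation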
FAS-TE inh – inhibitors of human fatty acid synthase thioesterase domain; P49327; recombinant FAS-TE, OMFH fluorogenic substrate, fluorescence endpoint; inhibition, % at 15 µM; actives 0.67% (n = 360,000); AID 602261;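 active means compounds whose normalised, plate-corrected inhibition of enzyme fluorescence in the single-dose primary screen is 50% or more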
ADAM10 inh – inhibits human ADAM10 | O14672 | recombinant ADAM10, EDANS/DABCYL FRET peptide cleavage, 3 h | inhibition, % at 7 µM | actives 0.62% (n = 370,000) | AID 720582;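 active means inhibition above a per-campaign cutoff equal to the mean of compounds falling between control-based bounds plus 3 SD, cut at about 20% in these data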
Of the large screens only hits and unclear results are named; the others gave an inactive call. Hits are enriched below; roughly 4% of the tested compounds scored in any of these assays.

CCc1ccc(-n2nc3ccc(NC(=O)c4ccc5c(c4)OCO5)cc3n2)cc1	NR3A LBD binder 15.2
COc1ccccc1NC(=O)NC1(C(=O)N2CCCCC2)CCCCC1	none
O=C(CNC(=O)c1nc[nH]c1C(=O)NCc1ccccc1)OCc1ccccc1	none
O=S(=O)(Nc1nc2ccccc2nc1Nc1ccc2c(c1)OCCO2)c1cccs1	NR3A LBD binder 13
Cc1ccc(Sc2nc(C)c([N+](=O)[O-])c(C)c2C#N)cc1	none
CSCCC(NC(=O)c1cc(C)oc1C)C(=O)O (configuration not stated)	none
CCOC(=O)CNC(=O)Nc1cc(C(C)(C)C)nn1-c1ccccc1	none
Cc1nc2ccc(C(=O)Nc3cccc([N+](=O)[O-])c3)cc2s1	NR3A LBD binder 21
O=C1c2ccc(-c3ccc(F)cc3OCc3ccccc3)cc2S(=O)(=O)c2cccc(C(=O)N3CCN(c4ncc(Cl)cc4Cl)CC3)c21	none
CCOc1ccc(NC(=O)c2ccccc2SC)cc1	none
CCN(CC)S(=O)(=O)c1ccc2[nH]c(=O)cc(C(=O)NCc3ccccc3)c2c1	none
C#CCOc1c(Cl)cc(/C=C2/C(=O)ON=C2C)cc1OC	none
CC(=O)Nc1ccc(S(=O)(=O)Nc2cccc(C(=O)NC(C)(C)C)c2)cc1	NR3A LBD binder 13
O=C(CN1C(=O)C(=O)N(CCC2=CCCCC2)C1=O)c1c[nH]c2ccccc12	NR3A LBD binder 29.8
COc1cc(OC)c(C(=O)O/N=C(\N)c2ccc(C)cc2)cc1OC	none
O=C(c1ccc(N2CCN(C(=O)c3ccccc3)CC2)cc1)c1cccc(F)c1	none
CC(C)(C)OC(=O)CC1(C#N)c2ccccc2C(Br)=CN1C(=O)c1ccccc1 (configuration not stated)	none
COc1cccc(/C=C/C(=O)Nc2ccc(C(=O)Nc3cccc(S(N)(=O)=O)c3)cc2)c1OC	NR3A LBD binder 38.9
CCOC(=O)c1c(NC(=O)CSc2nnc(-c3c[nH]c4ccccc34)n2CCOC)sc2c1CCCCC2	none
O=C1/C(=C/c2ccc(Br)cc2)Oc2cc(O)ccc21	NR3A LBD binder 16
N#Cc1c(-c2ccc(Cl)cc2)n(O)c2ccccc12	NR3A LBD binder 23 (no result: ADAM17 inh, ADAM10 inh)
Clc1ccccc1-c1ccc(/C=N/n2cnnc2)o1	none
O=C1C=C(N(CCO)Cc2ccccc2)c2ccccc2C1=O	aDG glyco act 14 (no result: ADAM17 inh, ADAM10 inh)
O=C(N/N=C/c1ccc(F)c(F)c1)c1cc2c(s1)-c1ccccc1CC2	NR3A LBD binder 27
Cc1cc(NC(=O)c2ccc3c(c2)OCO3)ccc1NC(=O)c1ccccc1	none
CCC(C)(C)NC(=S)Nc1ccc(-c2nc3ccc(C)cc3s2)cc1	NR3A LBD binder 31
Cc1ccc(NC(=O)CSc2ccccc2NC(=O)c2ccccc2Cl)cc1Cl	NR3A LBD binder 11.0
O=C(CSc1nc(-c2ccc(F)cc2)cs1)NCC1CCCO1 (configuration not stated)	none
Oc1ccc(N=Nc2ccc3ccccc3c2)cc1	NR3A LBD binder 24
COC(=O)CNC(c1ccccc1)c1cc(Br)ccc1NS(=O)(=O)c1ccccc1 (configuration not stated)	none
COc1ccc(NC(=O)COc2ccccc2)cc1Cl	none
CC(=O)CSc1nc2cc3c(cc2cc1C#N)OCCO3	none
CCc1ccc(NC(=O)COc2ccc(/C=C(/C#N)c3nc4ccccc4[nH]3)cc2OC)cc1	NR3A LBD binder 30
O=C(Nc1cccc([N+](=O)[O-])c1)c1cc2ccccc2cc1O	NR3A LBD binder 27
COc1ccc(NC(=O)c2cccnc2NCCc2ccccc2)cc1	NR3A LBD binder 18
CCOc1ccc2c(c1)OC(c1ccc(C)cc1)(C(F)(F)F)NC2=O (configuration not stated)	none
COc1cc2c(cc1OC)C(C)N(C(=O)c1cc(C)on1)CC2 (configuration not stated)	NR3A LBD binder 13
CN1CC[C@@H]2C(=O)N3CCc4ccc(Br)cc4[C@@H]3C[C@@H]21	none
CCC1(C)Cc2c(sc3nc4n(c(=O)c23)CCS4)CO1 (configuration not stated)	none
CCN1C(=O)/C(=C\C(=O)c2cccs2)c2cc(Br)ccc21	NR3A LBD binder 32
COc1ccc(C(=O)O)cc1S(N)(=O)=O	none
N#Cc1nc(N2CCOCC2)nc(N2CCOCC2)n1	none
Cc1ccc(-n2nnnc2SCC(=O)Nc2nc(-c3ccc(F)cc3)cs2)cc1C	NR3A LBD binder 30.1
O=C(Nc1ccc(Cl)c(Cl)c1)Nn1cnnc1	none
O=[N+]([O-])c1cccc(-c2csc(Nc3ccccc3)n2)c1	NR3A LBD binder 30.3
NS(=O)(=O)c1cccc(NC(=O)COC(=O)c2cc(-c3ccc(Cl)cc3)nc3ccccc23)c1	NR3A LBD binder 33.9
CSc1cccc(NC(=O)Nc2nc3c(C)cccc3s2)c1	NR3A LBD binder 17.8
CCc1nnc(NC(=O)c2sc3nc4cc(C)ccc4cc3c2N)s1	NR3A LBD binder 20
COc1ccc(NC(=O)CSc2nc(NS(=O)(=O)c3ccccc3)cc(=O)[nH]2)cc1	none
Cc1ccc(NC(=O)CS(=O)CC(=O)Nc2cnc3ccccc3c2)cc1Cl (configuration not stated)	NR3A LBD binder 32
O=C(NNC(=S)Nc1cccc(C(F)(F)F)c1)c1ccc(Cl)cc1Cl	NR3A LBD binder 20.1
O=C(Nc1cccc(O)c1)c1cc(-c2cccs2)on1	NR3A LBD binder 15
O=C(N/N=C/c1ccc2c(c1)OCO2)c1ccc(NC(=O)c2ccc(F)cc2)cc1	NR3A LBD binder 19
Cn1c(=O)c2c(ncn2CC(=O)OCCCC(=O)c2ccc(Br)cc2)n(C)c1=O	NR3A LBD binder 17.7
O=C(NCCc1ccccc1)C1C(=O)Nc2ccccc2C(=O)N1C1CCCCC1 (configuration not stated)	none (no result: NR3A LBD binder, FAS-TE inh)
Cc1cccc(NC(=O)c2ccc(NCC3CCCO3)c([N+](=O)[O-])c2)n1 (configuration not stated)	none
O=C(NCc1cccc2[nH]ccc12)C1CCC(=O)N(CCc2ccc(Cl)cc2)C1 (configuration not stated)	NR3A LBD binder 11
Cn1nc(C(F)(F)F)c2cc(C(=O)Nc3ccc(C(F)(F)F)cc3)sc21	NR3A LBD binder 15
CCN1CCN(c2ccc(S(=O)(=O)N3CCOCC3)cc2NC(=O)C2CCC(C(C)(C)C)CC2)CC1 (configuration not stated)	NR3A LBD binder 19
COc1ccccc1OCC(=O)NCCC1=CCCCC1	none
O=C(O)c1cc(N=Nc2c(O)ccc3ccccc23)cc(C(=O)O)c1	none
COCCN(C(=O)COC(=O)/C=C/c1cccc(C(F)(F)F)c1)c1c(N)n(CC(C)C)c(=O)[nH]c1=O	none
FC(F)Oc1ccc(/C=N/NC(=S)Nc2cc(C(F)(F)F)ccc2Cl)cc1	NR3A LBD binder 35.1
CN(CCc1ccccn1)C1CC(=O)N(c2ccc(Cl)cc2)C1=O (configuration not stated)	NR3A LBD binder 14.2
CN1CCC(=NNC(=O)CSc2ccc(Cl)cc2)CC1	NR3A LBD binder 21.0
COC(=O)CSc1nc(C2CC2)cc(C(F)(F)F)c1C#N	NR3A LBD binder 18
COC(=O)c1ccc(COc2ccc(/C=C(\C#N)c3nc4ccccc4[nH]3)cc2OC)o1	none
CCCCC1(CC(=O)OCC)SCCN1C(N)=O (configuration not stated)	none (no result: NR3A LBD binder)
COc1cc(C(=S)N2CCOCC2)ccc1OC(=O)c1cc([N+](=O)[O-])c(C)c([N+](=O)[O-])c1	none
COc1cccc(NC(=O)c2ccccc2Oc2ccccc2)c1	none

Compound activity (PubChem)
